# Data published in PubChem BioAssay AID652067 (The Scripps Research Institute Molecular Screening Center, 2013).
# In all, about 370,000 compounds went through this assay and about 5,400 (1.5%) were called active. Many of the other results were omitted from the sample, so actives are more common in it than they were. Unmarked numbers belong to inactive results.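 How the source made its calls: active means activation above the mean of all tested compounds plus 3 SD (cut at about 5.5% in these data); inactive means the rest.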
# Tested on: DAF-12 nuclear receptor (Haemonchus contortus)
# Experiment: hcDAF-12 driven luciferase reporter activation – cell-based, luminescence, HEK293, lit1-tk-luc reporter, primary screen (AID 652067);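 further: 100% = response to 3 µM Δ7-dafachronic acid high control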
# Conditions: HEK293 hcDAF-12 lit1-tk-luc reporter, at 6.8 µM, active compounds read high, 0% DMSO, 100% Δ7-dafachronic acid
row,SMILES,activation
1,CCOc1ccc(-n2c(SCC(=O)Nc3cc(C)c(NC(=O)c4ccccc4)cc3OC)nnc2-c2cccs2)cc1,-0.56%
2,Cc1ccc2[nH]c(C(=O)O)c(NC(=O)c3ccccc3[N+](=O)[O-])c2c1,3.39%
3,COc1ccc(OC)c(-n2c(=S)[nH]c3cc(C(=O)N4CCCCC4)ccc3c2=O)c1,-1.94%
4,CC(C)[C@H]1COCCS(=O)(=O)N1Cc1ccccc1-c1cccc2c1sc1ccccc12,1.38%
5,CC(C)C[C@H](NC(=O)CC1CCCC1)C(=O)N1CCC[C@H]1C(=O)NCc1ccccc1,-1.97%
6,COc1cc(OC)cc(-c2nc3ccccc3c(=O)n2NC(=O)c2cccnc2Cl)c1,-1.71%
7,C=C(C)C1CC23C(=O)C4(C(=O)c5ccccc5)C[C@@]5(C)CCC(CC2C1(C)C)(C4=O)C35OC (some centres not stated),-1.07%
8,COc1cccc(-c2nc(CS(=O)(=O)CC(=O)NCCc3ccc(OC)c(OC)c3)c(C)o2)c1,-1.4%
9,COC(=O)[C@@]12CCCCC=C1N(CCc1ccc(Cl)cc1)C(=O)[C@H]2CC(=O)NCc1ccc(OC)c(OC)c1,-2.23%
10,O=C1[C@@H](c2ccccc2)[C@@H](c2ccccc2)N1c1ccccc1,-1.98%
11,CC(=O)C1C(c2ccc(Cl)cc2)c2c(n[nH]c2C)CC1(C)O (configuration not stated),-0.09%
12,S=c1c2[nH]cnc2ncn1CCSc1ncnc2nc[nH]c12,-0.28%
13,Oc1ccccc1-c1cc(-c2ccc(Cl)cc2)n[nH]1,20.9% (active)
14,Cc1c(C=O)c2ccccc2n1CC(=O)O,9.3% (active)
15,Cc1csc(NC(=O)Nc2ccccc2[N+](=O)[O-])n1,13.9% (active)
16,N#CC(=C1SC=CS1)c1nc(-c2ccccc2)cs1,5.72% (active)
17,Cc1cc(C)c2nc(N3CCC(C(=O)NCCN4CCOCC4)CC3)sc2c1,1.35%
18,CCCCNC(=O)C[C@@H]1C(=O)N(CCc2ccc(Cl)cc2)C2=CCCC[C@]21C(=O)OCC,-2.83%
19,CC(NC(=O)COC(=O)c1ccc2ccccc2n1)c1ccccc1 (configuration not stated),2.13%
20,c1cncc(CNc2ccnc(-c3ccc4c(c3)OCO4)n2)c1,0.49%
21,O=C(COC(=O)c1ccccn1)NNC(=O)c1ccc([N+](=O)[O-])cc1,1.23%
22,O=C1c2ccccc2C(c2nc3ccccc3[nH]2)N1c1ccccc1 (configuration not stated),-0.51%
23,O=C(CSc1nc2ccccc2s1)NN=Cc1ccc(O)cc1O,-0.04%

row,SMILES,activation
1,Cc1ccc(-c2c3c(=O)n(C)c(=O)n(C)c3cn2-n2cnnc2)cc1,2.64%
2,COC(=O)[C@]12C[C@H](CC(=O)NCCc3ccccc3OC)C(=O)N(Cc3ccccc3)C1=C[C@H](C(C)C)O[C@@H]2C1CC1,-0.81%
3,COc1ccccc1Cc1c(-c2ccc(Cl)cc2)nc2c3ccccc3ccn12,2.15%
4,CCOC(=O)[C@]12CCCC3=C1N(CCC3)C(=O)[C@@H](CC(=O)N1CCSCC1)C2,-2.29%
5,COC(=O)c1ccc(/C=N/NC(=O)C(=O)N2CCCCCC2)cc1,-0.19%
6,CC(C)CNc1cccc2c1S(=O)(=O)N(Cc1cn(Cc3ccccc3C(F)(F)F)nn1)Cc1ccccc1O2,-1.42%
7,O=C(NC1=CC(=O)c2ccccc2C1=O)c1ccccc1,-0.21%
8,COc1ccc(C(=O)O/N=C(\N)c2ccccn2)cc1[N+](=O)[O-],6.36% (active)
9,Nc1nonc1C(=O)NCCc1ccccc1,-1.41%
10,COc1ccccc1C(=O)CSc1nnc(-c2ccccn2)n1-c1ccccc1,-3.35%
11,CC(=O)Oc1ccc2c(=O)oc(-c3ccc([N+](=O)[O-])cc3)nc2c1,-2.73%
12,Oc1ccc(Cl)cc1/C=N/c1nc2ccccc2[nH]1,5.95% (active)
13,C=CC1=CCN(S(=O)(=O)C(C)(C)C)[C@@H]1CCO,-0.05%
14,Cc1ccnc(NC(=O)c2ccoc2C)c1,7.44% (active)
15,CCc1ccccc1NC(=O)NCCN1CCCCC1,-0.86%
16,CCC(C)[C@@H](C(=O)OC)N(CCc1cn(Cc2ccccc2)nn1)S(=O)(=O)c1ccccc1Br (some centres not stated),-2.4%
17,N/C(=N\OC(=O)Cc1ccc([N+](=O)[O-])cc1)c1ccccn1,1.92%
18,CCOc1cccc(C(=O)Nc2cnn(Cc3ccccc3)c2)c1,-0.69%
19,O=S1(=O)c2c(cccc2N2CC[C@H](O)C2)O[C@@H]2CCN1C2,-1.21%
20,CC(C)(C)OC(=O)NCc1cc(F)ccc1/C=C/S(=O)(=O)NCCc1ccccc1,-0.58%
21,COC(=O)c1cccc(Cn2ccc3ccc(-c4ccc5ccn(C(=O)c6ccccc6C)c5c4)cc32)c1,-0.36%
22,Cc1ccc(OCc2nnc(SC/C=C/c3ccccc3)n2Cc2ccco2)cc1,-1.14%
23,N/C(=N\OC(=O)CCC1CCCCC1)c1ccccn1,4.24%

row,SMILES,activation
1,COc1ccc(C2COC(=O)C2=N)c(NC(=O)c2ccccc2)c1 (configuration not stated),8.16% (active)
2,CC(=O)Nc1nc2ncccn2c1-c1ccc(C(F)(F)F)cc1,-1.9%
3,N#CC(=C1CCCC1)c1nc(-c2ccc(Cl)cc2)cs1,-0.23%
4,COc1cccc(/C=C2\CC3(OC(C)=O)CCCN2C3)c1 (configuration not stated),-1.14%
5,COc1ccccc1Nc1ncc(C(C)=O)c(C)n1,-0.49%
6,COc1ccc(C(=O)C[n+]2ccc(C)cc2)cc1,6.64% (active)
7,O=C(CSc1nc2sc3c(c2c(=O)n1-c1ccccc1)CCCC3)NN=Cc1ccc(OCc2ccccc2)cc1,-1.69%
8,FC(F)(F)c1nc(-c2ccccc2)ncc1-c1nnnn1-c1ccccc1,-4.23%
9,O=C(CCCOc1ccccc1)Nc1cccc(C(=O)O)c1,-0.3%
10,COc1ccc2nc(-c3ccccn3)ccc2c1,8.16% (active)
11,O=C(Cn1c(-c2cncs2)nc2ccccc21)NC1CCCC1,-0.67%
12,O=C(O)c1[nH]c2ccccc2c1C(c1cccc(O)c1)c1c(C(=O)O)[nH]c2ccccc12,6.89% (active)
13,N#Cc1ccc(C2N=C(c3ccccc3)NO2)cc1 (configuration not stated),5.73% (active)
14,Cc1cc(NS(=O)(=O)c2ccc(NC(=O)CSc3nnc(-c4ccc(C(C)(C)C)cc4)n3Cc3ccco3)cc2)nc(C)n1,-0.89%
15,CN1C(=O)c2cc(NS(C)(=O)=O)ccc2OC[C@@H]2O[C@@H](CC(=O)NCc3ccc(-c4ccccc4)cc3)CC[C@H]21,0.33%
16,O=C(COc1cccc2c1CCNC2=O)NC1CCCCC1,0.88%
17,COc1ccc(/C(O)=C2/C(=O)C(=O)N(CC3CCCO3)C2c2ccc(OC)c(OC)c2)cc1 (configuration not stated),-1.07%
18,O=C(NCCc1ccccc1)Oc1ccc(Cl)cc1,2.6%
19,Cc1cccc(N2CCN(Cc3c(C)n(C)n(-c4ccccc4)c3=O)CC2)c1C,-2.12%
20,CC(=O)OC12CCCN(C1)/C(=C/c1ccncc1)C2 (configuration not stated),-0.38%
21,Cc1ccc(-n2c(SCC(=O)Nc3cccc4ccccc34)nnc2-c2ccco2)cc1,-2.24%
22,COC(=O)C1=C(C)N(Cc2ccccc2C(F)(F)F)C(=NCC2CC2)NC1c1cccc(Cl)c1 (configuration not stated),-1.98%
23,O=C(c1cc(-c2ccc(O)cc2)on1)N1CCOCC1,6.07% (active)

row,SMILES,activation
1,COc1ccnc(C(=O)N2CCC(Oc3cccnc3)CC2)c1,-0.13%
2,O=C(C1CCN(S(=O)(=O)c2ccccc2)CC1)N1CCN(C2CCCCC2)CC1,-1.68%
3,O=C(CSc1nc2ccccc2nc1N1CCCCC1)N1CCN(S(=O)(=O)c2cccc([N+](=O)[O-])c2)CC1,-0.06%
4,O=C(NCC(=O)N1CCN(c2ccccc2O)CC1)c1ccc2ccccc2c1,6.1% (active)
5,Cc1ccc(OC(=O)c2c(C)nn(-c3ccccc3)c2C)cc1,5.72% (active)
6,COc1ccc(-c2cn3ccc(C)cc3n2)cc1,7.15% (active)
7,COC(=O)[C@]12C[C@H](CC(=O)NCc3cccc(C(F)(F)F)c3)C(=O)N(Cc3ccc4c(c3)OCO4)C1=C[C@H](COCc1ccccc1)O[C@@H]2C,0.41%
8,COc1ccc(OC)c(NC(=O)Cn2c(=O)oc3ccccc32)c1,-1.37%
9,CCOC(=O)c1csc(NC(=O)C2CCCN(S(=O)(=O)c3ccc(Cl)s3)C2)n1 (configuration not stated),-2.96%
10,COc1ccc(C2CC(c3cccs3)=NN2C(=O)CSc2nnc(N)s2)cc1OC (configuration not stated),-1.14%
11,COc1ccc(C2Nc3ccccc3C(=O)N2Cc2cccs2)cc1COc1c(C)cccc1C (configuration not stated),-0.71%
12,Cc1ccc(-n2nc3c(c2NC(=O)CCC2CCCCC2)CS(=O)C3)cc1 (configuration not stated),1.64%
13,COC(=O)C[C@H]1CC[C@H]2[C@H](COc3ccc(NC(=O)C4CC4)cc3C(=O)N2C)O1,0.16%
14,COc1cccc(C(=O)Nc2cc3c(cc2Br)OCCCO3)c1,3.75%
15,OC(c1ccccc1)(c1ccccc1)C1CCN(CCCOc2ccc(-c3ccsc3)cc2)CC1,0.49%
16,O=C(NC(Cc1c[nH]c2ccccc12)C(=O)O)/C(=C/c1ccco1)NC(=O)c1ccccc1 (configuration not stated),6.62% (active)
17,CCOC(=O)c1c(NC(=S)Nc2ccccc2)sc2c1CCN(C)C2,0.34%
18,O=C(NCCCn1ccnc1)c1cc(-c2ccccc2)on1,6.25% (active)
19,CCCCNc1cccc2c1S(=O)(=O)N[C@@H](C)CO2,2.03%
20,COc1ccc(C#CCNCc2ccc(OC)cc2OC)cc1,-3.08%
21,O=C(CN1CCC(NC(=O)NCc2ccccc2)CC1)Nc1ccc2c(c1)OCCO2,-0.83%
22,Cc1cccc(Nc2nnc(SCC(=O)c3c(N)n(C4CC4)c(=O)[nH]c3=O)s2)c1C,-1.19%
23,COc1cc(/C=C/C(=O)n2cnc3ccccc32)cc(OC)c1OC,0.33%
